Measured values from PubChem BioAssay (NCI).
About 83,000 compounds went through this panel and 20% of them were active in at least one assay; those are over-represented in the sample as a whole.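 In brief: 96-well plates, 48 h treatment, single concentration, percent growth endpoint.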 Active and inactive are the calls of the source. The calls were made as follows: active = growth percent below 10; inactive = the rest.

Tests used:
Test in all cases: NCI-60 one-dose screen, 48 h (100 = growth as untreated, 0 = no growth, -100 = all killed)
Settings in all cases: 10 µM unless noted
DU-145 prostate = system: DU-145 prostate
K-562 leukemia = system: K-562 leukemia
MALME-3M melanoma = system: MALME-3M melanoma
MDA-MB-231 breast = system: MDA-MB-231 breast
RXF 393 renal = system: RXF 393 renal
SF-268 CNS = system: SF-268 CNS
SF-295 CNS = system: SF-295 CNS
SF-539 CNS = system: SF-539 CNS
UACC-257 melanoma = system: UACC-257 melanoma
M14 melanoma = system: M14 melanoma

Measured: growth

COc1ccc(/C=C/c2nc3ccccc3n3c(-c4cccc([N+](=O)[O-])c4)nnc23)cc1
active: DU-145 prostate -18% | K-562 leukemia 5.5% | MALME-3M melanoma -69.7% | MDA-MB-231 breast 1.23% | RXF 393 renal -85.2% | SF-268 CNS -16.4% | SF-539 CNS -86.5% | UACC-257 melanoma -48.9% | M14 melanoma -77.4%
inactive: SF-295 CNS 12.4%

CS(=O)(=O)c1ccc(-n2nc(C(=O)NCc3ccccc3)cc2-c2ccc(Cl)cc2)cc1
inactive: DU-145 prostate 91.4% | K-562 leukemia 49.4% | MALME-3M melanoma 112% | MDA-MB-231 breast 96.3% | RXF 393 renal 94.9% | SF-268 CNS 82.2% | SF-295 CNS 73.6% | SF-539 CNS 99.4% | UACC-257 melanoma 98.9% | M14 melanoma 93.9%

C=CC(=O)N1CCN(c2ccc3nc4c(nc3c2C(F)(F)F)C(=O)c2ncccc2C4=O)CC1
inactive: DU-145 prostate 23.6% | RXF 393 renal 44.1% | SF-268 CNS 21.3% | SF-295 CNS 28.8%
active: K-562 leukemia 3.62% | MALME-3M melanoma -97.9% | MDA-MB-231 breast -13.6% | SF-539 CNS -32.9% | UACC-257 melanoma -82.7% | M14 melanoma -59.9%

Cc1cnc2ccc(Oc3ccccc3-c3ccccc3)nn12
inactive: DU-145 prostate 115% | K-562 leukemia 101% | MALME-3M melanoma 100% | MDA-MB-231 breast 109% | RXF 393 renal 107% | SF-268 CNS 106% | SF-295 CNS 97.5% | SF-539 CNS 104% | UACC-257 melanoma 116% | M14 melanoma 99.6%

COC(=O)c1cc(C(C)=O)n2c3ccccc3c3ccccc3c12
inactive: DU-145 prostate 67% | K-562 leukemia 85.9% | MALME-3M melanoma 84.6% | MDA-MB-231 breast 33.2% | RXF 393 renal 11.8% | SF-268 CNS 59.5% | SF-295 CNS 56% | SF-539 CNS 28.5% | UACC-257 melanoma 118% | M14 melanoma 72.1%

N#CC1=C(c2cccs2)Nc2c(c(-c3ccccc3)nn2-c2ccccc2)C12C(=O)Nc1ccc(Cl)cc12 (stereo not given)
active: RXF 393 renal -11.4%
inactive: DU-145 prostate 50.5% | K-562 leukemia 11.1% | MALME-3M melanoma 76.3% | MDA-MB-231 breast 21.5% | SF-268 CNS 23.2% | SF-295 CNS 12.9% | SF-539 CNS 20.5% | UACC-257 melanoma 63.5% | M14 melanoma 16.5%

CCN1C(=O)N(CC)C2NNC(Sc3c(C(=O)O)c4ccccc4n(CC(C)C)c3=O)=NC21 (stereo not given)
active: K-562 leukemia 5.86% | SF-295 CNS -14.8% | SF-539 CNS -29%
inactive: DU-145 prostate 20% | MALME-3M melanoma 48.1% | MDA-MB-231 breast 15.9% | RXF 393 renal 81.8% | SF-268 CNS 55.7% | UACC-257 melanoma 50.3% | M14 melanoma 22.4%

O=C(CSc1nc2sc3c(c2c(=O)n1-c1ccc(Cl)cc1)CCCC3)NNC(=O)c1ccc(F)cc1
active: SF-539 CNS -28.4%
inactive: DU-145 prostate 109% | K-562 leukemia 72.3% | MALME-3M melanoma 80.5% | MDA-MB-231 breast 28.8% | RXF 393 renal 89.7% | SF-268 CNS 95.9% | SF-295 CNS 90.4% | UACC-257 melanoma 106% | M14 melanoma 80.6%

Nc1nn2c(-c3cc4cc(Br)ccc4oc3=O)ccnc2c1N=Nc1ccc(Br)cc1
inactive: DU-145 prostate 36.8% | K-562 leukemia 32.4% | MALME-3M melanoma 52.1% | SF-268 CNS 26.9% | UACC-257 melanoma 87.8% | M14 melanoma 42.4%
active: MDA-MB-231 breast -43.8% | RXF 393 renal -31.4% | SF-295 CNS -37% | SF-539 CNS -71.4%

COc1cccc(/C=C/c2nc3ccccc3c(=O)n2CC(=O)Nc2ccccc2)c1
active: MDA-MB-231 breast -29% | RXF 393 renal 0.184%
inactive: DU-145 prostate 87.8% | K-562 leukemia 93% | MALME-3M melanoma 56.1% | SF-268 CNS 69.5% | SF-295 CNS 48.8% | SF-539 CNS 11.8% | UACC-257 melanoma 67.8% | M14 melanoma 47.8%

N#Cc1cc(-c2ccnc(Nc3ccc(N4CCN(C5COC5)CC4)cc3)n2)ccc1N1CCCC1
inactive: DU-145 prostate 51% | K-562 leukemia 42.5% | MALME-3M melanoma 104% | MDA-MB-231 breast 65% | SF-268 CNS 50.2% | SF-295 CNS 85.6% | SF-539 CNS 46.5% | UACC-257 melanoma 74.4% | M14 melanoma 71.9%
active: RXF 393 renal 9.2%

O=C(CSc1nnc(-c2ccc(-c3nc4ccc(Cl)cc4[nH]3)cc2)o1)Nc1ccc(Br)cc1
inactive: DU-145 prostate 39.1% | K-562 leukemia 15% | SF-268 CNS 28.5% | UACC-257 melanoma 13.1%
active: MALME-3M melanoma -20.2% | MDA-MB-231 breast -76% | RXF 393 renal -50.9% | SF-295 CNS 8.38% | SF-539 CNS -96.3% | M14 melanoma 2.92%

Cn1cc(-c2cc(N)n3nc(-c4c[nH]c5ccc(Cl)cc45)cc3n2)c2cc(Br)cnc21
active: DU-145 prostate -71.6% | K-562 leukemia -63.7% | MALME-3M melanoma -79.1% | MDA-MB-231 breast -73.4% | RXF 393 renal -70.4% | SF-268 CNS 9.71% | SF-295 CNS -50.9% | SF-539 CNS -91.1% | UACC-257 melanoma -55% | M14 melanoma -92.4%

COc1ccc(/C=C/C(=O)c2ccc(S(=O)(=O)NCCNc3nc(N(C)C)nc(N4CCOCC4)n3)cc2)cc1
inactive: DU-145 prostate 103% | K-562 leukemia 35.9% | MALME-3M melanoma 97.5% | MDA-MB-231 breast 88.4% | RXF 393 renal 92.1% | SF-268 CNS 84.1% | SF-295 CNS 92.5% | SF-539 CNS 83.7% | UACC-257 melanoma 96.5% | M14 melanoma 92.1%

Nc1cc(-c2c[nH]c3ccc(Br)cc23)nc2cc(-c3c[nH]c4ccccc34)nn12
active: DU-145 prostate -47.5% | K-562 leukemia 6.16% | MALME-3M melanoma -88.1% | MDA-MB-231 breast -83.3% | RXF 393 renal -76.7% | SF-268 CNS -44.5% | SF-295 CNS -87.6% | SF-539 CNS -93.5% | UACC-257 melanoma -86.9% | M14 melanoma -69.4%

N#C/C(=C/c1ccc([N+](=O)[O-])cc1)c1nnc(NC(=O)c2ccc(-n3c(=O)[nH]c4ccccc4c3=O)cc2)s1
inactive: DU-145 prostate 83.1% | K-562 leukemia 103% | MALME-3M melanoma 91.6% | MDA-MB-231 breast 89.5% | RXF 393 renal 87.9% | SF-268 CNS 110% | SF-295 CNS 100% | SF-539 CNS 93.6% | UACC-257 melanoma 105% | M14 melanoma 120%

C#CCN(C)CCCOc1ccc(N(CC)C(=O)c2cc(C(C)C)c(O)cc2O)cc1Cl
inactive: SF-268 CNS 28.2%
active: DU-145 prostate 1.4% | K-562 leukemia -26.6% | MALME-3M melanoma -51.5% | MDA-MB-231 breast -45.3% | RXF 393 renal 2.57% | SF-295 CNS -2.79% | SF-539 CNS 6.42% | UACC-257 melanoma -11.6% | M14 melanoma -45.8%

Fc1ccc(N2CC(Cn3c(C(F)(F)F)cc4c(Cl)ncnc43)C2)c(F)c1
active: DU-145 prostate -6.58% | K-562 leukemia -57% | MDA-MB-231 breast -81.9% | RXF 393 renal -51.1% | SF-268 CNS -42% | M14 melanoma -60.9%
inactive: MALME-3M melanoma 89.7% | SF-295 CNS 87.8% | SF-539 CNS 50.2% | UACC-257 melanoma 11.4%

CN(C)c1nc(NCCNS(=O)(=O)c2ccc(C(=O)/C=C/c3ccc(Cl)cc3)cc2)nc(N2CCOCC2)n1
inactive: MALME-3M melanoma 89.2% | MDA-MB-231 breast 15.7% | SF-268 CNS 57.8% | SF-295 CNS 55.5% | UACC-257 melanoma 71.5%
active: DU-145 prostate 6.95% | K-562 leukemia -6.36% | RXF 393 renal -59.3% | SF-539 CNS -67.5% | M14 melanoma -20.2%

CCCCCCCCc1cccc(CC(=O)Nc2ccc(C)cc2C(=O)O)c1
inactive: DU-145 prostate 59.4% [25 µM] | K-562 leukemia 28.9% [25 µM] | MALME-3M melanoma 67.7% [25 µM] | MDA-MB-231 breast 66.5% [25 µM] | RXF 393 renal 104% [25 µM] | SF-268 CNS 61.9% [25 µM] | SF-295 CNS 35.2% [25 µM] | SF-539 CNS 37.1% [25 µM] | UACC-257 melanoma 71.2% [25 µM] | M14 melanoma 62.9% [25 µM]

COc1cc(CNC(=O)C[C@H](C)CCC=C(C)C)ccc1OCc1cn(-c2ccccc2Cl)nn1
inactive: DU-145 prostate 90.1% | K-562 leukemia 44.6% | MALME-3M melanoma 68.2% | MDA-MB-231 breast 72.6% | RXF 393 renal 72.6% | SF-268 CNS 82.4% | SF-295 CNS 56.4% | SF-539 CNS 75.2% | UACC-257 melanoma 60.3% | M14 melanoma 55.9%

N#C/C(=C1/C(=O)Nc2ccccc21)c1nnc(NC(=O)c2ccc(-n3c(=O)[nH]c4ccccc4c3=O)cc2)s1
inactive: DU-145 prostate 37.4% | K-562 leukemia 15.9% | MALME-3M melanoma 26.9% | RXF 393 renal 53.4% | SF-268 CNS 65.4% | SF-295 CNS 74.5% | SF-539 CNS 36.4% | UACC-257 melanoma 47.9% | M14 melanoma 58.2%
active: MDA-MB-231 breast 4.04%

Cc1ccc(Nc2nnc(-c3c[nH]c4ccccc34)o2)c(C)c1
inactive: DU-145 prostate 16.5% | MALME-3M melanoma 39.1% | SF-268 CNS 32.5% | UACC-257 melanoma 60.9% | M14 melanoma 15.6%
active: K-562 leukemia 6.22% | MDA-MB-231 breast -1.28% | RXF 393 renal -11.9% | SF-295 CNS 9.91% | SF-539 CNS -32.4%

Cc1ccc(/C=C/C(=O)c2ccc(S(=O)(=O)NCCNc3nc(N(C)C)nc(N4CCOCC4)n3)cc2)cc1
active: K-562 leukemia 6.8%
inactive: DU-145 prostate 95.3% | MALME-3M melanoma 108% | MDA-MB-231 breast 85% | RXF 393 renal 85% | SF-268 CNS 79.6% | SF-295 CNS 94.4% | SF-539 CNS 81.7% | UACC-257 melanoma 85.7% | M14 melanoma 95.5%

O=C(NC(=S)N1CCN(c2ncnc3c2cnn3-c2ccccc2)CC1)c1ccc(Br)cc1
active: SF-539 CNS -17.5%
inactive: DU-145 prostate 87.3% | K-562 leukemia 61.4% | MALME-3M melanoma 53.4% | MDA-MB-231 breast 75.4% | RXF 393 renal 69.1% | SF-268 CNS 58.5% | SF-295 CNS 48.3% | UACC-257 melanoma 88.7% | M14 melanoma 83.1%
